In the library only some 19% were active in any assay of this set; here they are far more common.
DT40 TDP1 no CPT – qHTS for Inhibitors of human tyrosyl-DNA phosphodiesterase 1 (TDP1): qHTS in cells in absence of CPT; DT40 Tdp1-/- hTDP1 cells, no CPT, ATP luminescence, 48 h; Potency, µM (highest dose often 46.2 µM), for the others: at the top dose activity change, negative = growth inhibition, usual class: inhibitors; 15% of 420,000 active; AID 686978, 2013; further: potency means the concentration at half of the fitted maximal effect; on the % scale 0 is the no-effect control and ±100 the full control effect; nearly all actives have a fitted effect of over 55% in size
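No-CPT arm: Tdp1-/-;hTDP1 DT40 cells (400/well) plus compounds, incubated ≥48 hr at 37 °C. Readout CellTiter-Glo luminescence.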
S-ASM inh – Inhibitors of Secretory Acid Sphingomyelinase (S-ASM): qHTS. Sphingomyelin phosphodiesterase (Homo sapiens), P17405. 0.006% of 340,000 active. placental ASM, HMU-PC fluorogenic substrate, 60 min. Potency, µM (top dose mostly 57.5 µM), without a hit: at the top dose activity change, negative = inhibition, actives largely listed as inhibitors. AID 504937, 2011; further: potency means the concentration at half of the fitted maximal effect
Target sequence (P17405 47-631 limits assumed): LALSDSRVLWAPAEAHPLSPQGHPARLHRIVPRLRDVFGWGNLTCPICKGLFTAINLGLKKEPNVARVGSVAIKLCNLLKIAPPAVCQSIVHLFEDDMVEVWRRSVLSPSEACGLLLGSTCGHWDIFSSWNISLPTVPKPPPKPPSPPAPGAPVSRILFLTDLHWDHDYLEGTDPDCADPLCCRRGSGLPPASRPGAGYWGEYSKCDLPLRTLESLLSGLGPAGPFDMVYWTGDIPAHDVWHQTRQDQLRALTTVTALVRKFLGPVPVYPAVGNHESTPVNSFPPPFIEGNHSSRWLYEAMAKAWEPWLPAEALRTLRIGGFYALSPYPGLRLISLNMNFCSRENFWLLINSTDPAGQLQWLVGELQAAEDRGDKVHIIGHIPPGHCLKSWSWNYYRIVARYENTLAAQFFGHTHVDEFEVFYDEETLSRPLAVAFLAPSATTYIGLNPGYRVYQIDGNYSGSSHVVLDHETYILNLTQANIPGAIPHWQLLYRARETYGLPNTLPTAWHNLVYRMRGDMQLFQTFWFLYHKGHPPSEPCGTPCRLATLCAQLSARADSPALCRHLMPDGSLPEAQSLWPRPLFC
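HMU-PC0 cleavage (9 uM final) by human placental ASM, 60 min at 37 °C following 10 min compound exposure at RT; stopped at pH 10, fluorescence Ex 386/Em 447 nm.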
TGFb SMAD3 inh – qHTS for Inhibitors of TGF-b; HepG2 CAGA-GFP TGF-b/SMAD3 reporter, GFP fluorescence, 18 h; TGF-beta stimulated, 500 pg/mL final; Potency, µM (series often up to 46.1 µM), without a hit: at the top dose activity, negative = inhibition, most hits filed as inhibitors; 1.2% of 410,000 active; AID 588855, 2011; further: potency means the concentration at half of the fitted maximal effect; on the % scale 0 is the no-effect control and ±100 the full control effect; nearly all actives have a fitted effect of over 65% in size
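TGF-beta reporter screen: HEPG2 CAGA-GFP, 1% FBS, 500 pg/mL TGF-beta final, 18 h; per-cell GFP summed per well; curves fitted and categorized by class.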
IL1B secr inh – qHTS for Inhibitors of Inflammasome Signaling: IL-1-beta AlphaLISA Primary Screen | THP-1 LPS/ATP IL-1B secretion, AlphaLISA, 16 h; hits give low values | activity change, % at 57.5 µM | 4.7% of 360,000 active; in the data active means activity change below about -50%; inconclusive means mostly about -30% to -49%; further: on the % scale 0 is the no-effect control and ±100 the full control effect
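THP-1 cells pretreated 1 hr with compounds (up to 57.5 uM final), then stimulated with LPS (250 ng/mL final) plus ATP (1.25 mM final); secreted IL-1B measured by AlphaLISA after 16 hr, decreased signal indicating inhibition.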
HepG2 viability – qHTS for Inhibitors of TGF-b: Cytotox Counterscreen; HepG2 CAGA-GFP viability, ATP luminescence, 18 h; Potency, µM (series often up to 46.1 µM), inactives show at the top dose activity change, negative = cytotoxicity, most hits filed as cytotoxic; 0.76% of 410,000 active; AID 588856, 2011; further: potency means the concentration at half of the fitted maximal effect
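HepG2 CAGA-GFP cells (1000/well, DMEM with 1% FBS) received compound, then TGF-beta at 500 pg/mL final, and were incubated 18 hours at 37 degrees C. Viability was read by CellTiter-Glo luminescence. Media-only wells were set as complete cell-killing and DMSO as no toxicity.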
DT40 TDP1 CPT – qHTS for Inhibitors of human tyrosyl-DNA phosphodiesterase 1 (TDP1): qHTS in cells in presence of CPT. 12% of 420,000 active. AID 686979, 2013. Potency, µM (doses to about 46.2 µM), inactives show top-dose activity change, negative = growth inhibition, actives largely listed as inhibitors. chicken DT40 Tdp1-/-;hTDP1 cells + 20 nM CPT, ATP luminescence, 48 h; further: potency means the concentration at half of the fitted maximal effect; on the % scale 0 is the no-effect control and ±100 the full control effect; nearly all actives have a fitted effect of over 55% in size
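Chicken DT40 Tdp1-/- cells stably complemented with human TDP1 were seeded at 400 cells/well in medium containing 20 nM camptothecin, exposed to pin-transferred compounds, and grown at 37 °C for at least 48 hr. Viability was read as ATP luminescence.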
An asterisk follows results filed as active; ? = inconclusive; . = no result given. Unless noted, the call rests on the fitted dose curve; in most records, active means well fitted curve in the direction sought with a large enough effect; inconclusive means small, poorly fitted or top-dose-only effect, or another doubt; inactive means no such curve, though single readings can be large; an effect the other way counts as inactive or inconclusive.

SMILES	DT40 TDP1 no CPT	S-ASM inh	TGFb SMAD3 inh	IL1B secr inh	HepG2 viability	DT40 TDP1 CPT
CCc1ccc(NC(=O)C2=C(C)C(=O)OC23CCCCC3)cc1	16.4µM*	.	.	.	-14.4%	16.4µM*
CCc1cc2c(=O)n(Cc3ccco3)c(SCC(=O)NCC3CCCO3)nc2s1 (configuration not stated)	16.4µM*	0.6%	-10.4%	-6.1	-19.1%	14.6µM*
CCOC(=O)C(=CNc1cc(C)nn1-c1ccccc1)C(=O)OCC	16.4µM*	3.6%	-3.9%	10.1	-12.9%	20.6µM*
NC(=O)c1ccsc1NC(=O)COC(=O)Cc1ccccc1[N+](=O)[O-]	20.6µM*	.	-2.8%	39.0	-41.6%	23.1µM*
CCOC(=O)c1ccccc1NC(=O)Cn1c(-c2nonc2N)nc2ccccc21	0.92µM*	-4.5%	?	36.9	-14.0%	0.82µM*
CN(Cc1ccccc1)Cc1cc(=O)oc2ccc3ccccc3c12	18.4µM*	.	?	30.7	-11.8%	?
Clc1ccc(CSc2nccn2Cc2ccccc2)cc1	16.4µM*	-2.1%	?	-73.1*	-45.2%	?
COc1ccc(CNC(=O)O[C@]23C[C@H]4C(=O)N(c5ccccc5)C(=O)[C@H]4C[C@@]2(O)CN(S(=O)(=O)c2ccc(C)cc2)C3)cc1OC	-8.7%	.	4.7%	9.3	5.7%	-4.7%
COc1ccc(NC(=O)CN(C)C(=O)c2cccc(S(=O)(=O)N3CC4(C)CC3CC(C)(C)C4)c2)cc1 (configuration not stated)	?	-3.6%	7.1%	-71.8*	-3.4%	?
COCCn1c(=N)c(C(=O)NCC2CCCO2)cc2c(=O)n3ccccc3nc21 (configuration not stated)	-8.8%	.	0.0%	.	-8.8%	3.7%
CC(=O)c1ccc(N2CCN(CC(O)COC(c3ccccc3)c3ccccc3C)CC2)cc1 (configuration not stated)	?	-3.9%	?	?	-20.8%	23.1µM*
O=C(COC(=O)c1cc(Br)ccc1O)NCCC1=CCCCC1	-11.0%	.	1.1%	13.7	4.6%	-11.7%
CCCCOc1cccc(C2c3c(oc4ccccc4c3=O)C(=O)N2c2ccccn2)c1 (configuration not stated)	5.4%	.	-1.0%	.	-2.5%	17.0%
COc1ccc(-c2cc(NC(C)=O)c3ncc(-c4cccc(C(F)(F)F)c4)n3c2)c(OC)c1	?	.	?	-5.4	-24.5%	?
CCOc1ccccc1NC(=O)c1cccc(NC(=O)CC(c2ccccc2)c2ccccc2)c1	25.9µM*	-3.5%	0.2%	-10.9	-28.0%	23.1µM*
Cc1cccc(C(=O)N2CCC[C@H]2C(=O)N2CCC[C@H]2C(=O)NCc2ccncc2)c1	1.5%	.	.	36.1	.	0.6%
Cn1c(SCC(=O)NCC2CCCO2)nnc1-c1ccco1 (configuration not stated)	3.8%	3.4%	9.7%	12.7	15.4%	7.5%
CCCCC(=O)Nc1ccc2nc(SCC(=O)N3CCCC3)sc2c1	20.6µM*	.	0.0%	.	-25.7%	?
O=C(NCC(=O)N1CCN(Cc2ccccc2)CC1)c1ccccc1Cl	0.6%	.	6.0%	-9.5	4.9%	-13.1%
CCCNC(=O)c1ccc2c(c1)N(Cc1cccc(C)c1)C(=O)c1ccccc1S2	-12.0%	.	0.0%	.	-16.1%	-13.8%
CCc1ccc(NC(=O)CSc2nnc(CNC(=O)c3ccc(OC)cc3)o2)cc1	8.6%	1.1%	-2.1%	45.1	-12.5%	-16.9%
